Experimental findings from the supplement of paper PMC11417369 are described below.

± gives the standard deviation of the averaged measurements. In all, about 25,000 sequences were measured (“ln(normalized median fluorescence intensity)”: median about 7.9, highest 2% from about 11 on). Many of the other results were omitted from the sample, so the highest values are more common in it than they were.

This experiment has as its system PfAP2-I AP2 domain 3 (GST-tagged). Description: gcPBM binding intensity (ln(normalized median fluorescence intensity)); higher = stronger DNA binding. The method in brief:
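Using an Agilent 4 × 180k array, primer-extended double-stranded 36-bp intergenic genomic probes and negative controls were exposed for 1 h to GST-fused P. falciparum DNA-binding domains expressed in E. coli. Binding was carried out in 1× PBS with 1% milk, 0.2 mg/ml BSA, 0.5% salmon testes DNA and 0.03% Triton X-100, and protein was detected with Alexa488 anti-GST antibody and a 488 nm scan. Binding intensity is the highest Masliner-normalised natural-log median intensity across replicate spots of either probe orientation.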
For “ATATGATCATAAAACACACACACAAAAAAAAAAAAA [CACACA_site1806]”, the “gcPBM binding intensity (ln)” value was 7.95 ± 0.75.
The figure for AATAACTATATATGTGTGCACAAAAATTTGACATAA is 10.7 ± 0.049; for “ATAAAGATTAACAAAGTGCATTTATATATATAATCT [GTGCAC_site9407]” it is 9.865 ± 0.092.
Consider “ATCGGTAATATTAACACACACATTTATTTATATTTA [CACACA_site6638]”, for which the “gcPBM binding intensity (ln)” value was found to be 7.96 ± 0.58.
Then “TTAATATAGGGAAAAAAAAGAAAATCGAAAATGTGT [CACACA_negctrl_site834]”, with 8 ± 0.75; and “GCTAAAAGTATATGCACACACATATAGATGCACATA [CACACA_site6868]”, with 10 ± 0.14; and “GGATTATTTATAGGAGTGCATACATATATATATATA [GTGCAC_site9454]”, with 9.76 ± 0.071.
The figure for “AAAATAATAATAGGCACACATATATATATATATATA [CACACA_site2058]” is 9.36 ± 0.32.
Then “TTTATTTTTAACAGTGCACACATAACTTAATTATAT [CACACA_site8681]”, with 10.69 ± 0.071; and TTTTTTTTTTTTCACGTGCACTATACATATAAGTAA, with 11.1 ± 0.23.
In the case of “AACAATATGGATGTATGTACACATATAGAACGTTAT [XGTACX_site7142]”, the “gcPBM binding intensity (ln)” value is 7.91 ± 0.72.
The figure for “GTGAAATATGCAAACACACACGAGAAAAATGTATAT [CACACA_site7488]” is 8.19 ± 0.91.
The figure for TTTTTTTGTTAAAAGGTGCTAATATATATAAGTGCT is 10.1 ± 0.45.
Then ATATATATATATATAGTGCACATTTATATAATTATT, with 11.43 ± 0.092; and “TATTAATTTCTTTTTTCTCATCACTTTCAAAATGAA [CACACA_negctrl_site1055]”, with 7.9 ± 0.47; and “AAAAATAAAATATATACATGCATATACATATTATAT [TGCATGCA_site668]”, with 7.87 ± 0.45.
GATAAAATGAGACCAGTGCATTATTAGTTGTACACC: the “gcPBM binding intensity (ln)” value was found to be 11.3 ± 0.53.
The figure for CTTAAAATATATTTAGTGCATATACTAATATATTAT is 10.2 ± 0.45; for “ATATATATTTCTTAAAGTACATAATAATAAAAATAT [XGTACX_site8981]” it is 7.79 ± 0.44; for “ATTAAAATTTAAAATACACACACATATATATAATAT [CACACA_site8612]” it is 7.91 ± 0.42.
The figure for “TAGAAACTATGTAATGCACACCAAAATAAAATTATT [CACACA_site8578]” is 10.4 ± 0.33.
For “ATGCTTATTATTTATTGTACTGAATAAATATATCTG [XGTACX_site4483]”, the “gcPBM binding intensity (ln)” value was 7.79 ± 0.46.
The figure for “GAAATGTATAAATCCATACACACATAAATTTTAATA [CACACA_site2364]” is 7.58 ± 0.4.
Then “AAGGAAAATTTTTGGTGTACACAAAAAAATCCAAAA [XGTACX_site3596]”, with 8.46 ± 0.057; and “TATATATATATATATTGTACACATTGTGTTTAAATA [XGTACX_site5104]”, with 9.43 ± 0.44; and “TATAAATAGATATATACACACTTGTGCAGAATATTA [CACACA_site7112]”, with 9.37 ± 0.099.
Then “AACATACATAAACACACACACACACCCACAGAGACA [CACACA_site4430]”, with 8.32 ± 0.22.
Turning to “ATATATTTTTAAAAAAATTAAGAATTTTACATCTCC [CACACA_negctrl_site1450]”, the “gcPBM binding intensity (ln)” value was 7.59 ± 0.65.
Consider “TCTATTTTTTATATGGTGCATTGTTCTTATTAATAT [GTGCAC_site9392]”, for which the “gcPBM binding intensity (ln)” value came to 10.8 ± 0.71.
Then GTTTTAACAAAATTAGTGCATTTATCAATTATATAA, with 10.5 ± 0.14; and ATACCTATTTGATGAGTGCATTATCCAATATATGTA, with 11.3 ± 0.65.
The figure for “TATTCTTCAATTTAAAGTACAAAAATTACTATACTT [XGTACX_site6599]” is 7.58 ± 0.28; for “TGTATAACCTGTGTTACACACATTAAAATTTATATA [CACACA_site4449]” it is 7.67 ± 0.46.
Then “TCGAACATTAACATAACACACATATATATATATATA [CACACA_site2900]”, with 9.27 ± 0.29.
With “AATAAAATTTGCGATGCACACAGAATAGCTAATATG [CACACA_site8983]”, the “gcPBM binding intensity (ln)” value came to 7.96 ± 0.57.
As to TCAAAAATTTATATAGTGCAATATATATATAATGTA, the “gcPBM binding intensity (ln)” value turned out to be 10.6 ± 0.72.
The figure for ACGGAAAAAGAAAAGGTGCATATGGACACAATATAT is 10.85 ± 0.099; for “ATTAGTAAATTTATATGTACACATTGTTATTTTATA [XGTACX_site1177]” it is 8.13 ± 0.23.
The figure for “TATTATATTGTTCATTTACACTTTCATTTTAAAAAA [CACACA_negctrl_site260]” is 8.05 ± 0.54; for “AAAAAAAAAAAAAGTACACACTTTTGCGTACATGTA [CACACA_site7449]” it is 8.06 ± 0.63; for “ACATTTACAAGGAAAGTGCATATAAGAAAAATAAAA [GTGCAC_site9587]” it is 10.2 ± 0.11.
Turning to “ATTTATGGAAAAAGAACACACAATCAAACAAAAATA [CACACA_site3707]”, the “gcPBM binding intensity (ln)” value was determined as 8.01 ± 0.57.
As to TTTTCTTTTTTTTTTGTGCACATAATATATAATTAT, the “gcPBM binding intensity (ln)” value came out at 10.8 ± 0.14.
The figure for TTATCATTTGCCATTGTGCACTTATATGCTCACATT is 10.97 ± 0.028; for “CATATAAAAATATATGCACACAAATAAAAAATTATA [CACACA_site9210]” it is 8.94 ± 0.39.
For “AGTTTGTTTTTTTTTTTTTTTTCCTGTCACAAACAA [CACACA_negctrl_site1093]”, the “gcPBM binding intensity (ln)” value was found to be 8.22 ± 0.62.
The figure for “TTTATATTCTTAAGTGTGCACTATATATATATATAT [GTGCAC_site9719]” is 11.2 ± 0.23; for “CAACCATTTGTAGGTAAACACACATTATTATTAATA [CACACA_site8842]” it is 7.47 ± 0.46.
Then “TATATGTTTTATAGTACACACATAAATGGACATACT [CACACA_site2191]”, with 7.83 ± 0.33.
As for “TTTATTTTCATATGAACACACATATAAATATTATAA [CACACA_site7172]”, the “gcPBM binding intensity (ln)” value is 7.87 ± 0.41.
The figure for “TTATAATACCTACAAAGTACAAACTTAAATATGAAC [XGTACX_site5684]” is 7.68 ± 0.39; for “TATTTATATGTATATACATGCACATATATATGAAAC [TGCATGCA_site1005]” it is 8.35 ± 0.57.
With “TTTATTTAAAATAAGTGTACTAGAAAAATTAAGCAG [XGTACX_site4982]”, the “gcPBM binding intensity (ln)” value worked out at 8.55 ± 0.16.
Then “TATAAATATTTATGTACACACATATACATGTTGAAT [CACACA_site5684]”, with 7.95 ± 0.43; and “AATAAATATAAAAATGCACACACACTAATAAAAAAA [CACACA_site8201]”, with 8.67 ± 0.52; and “TATCATTTTTTTAAAACACACATAATAATATAAATA [CACACA_site2845]”, with 7.82 ± 0.31.
The figure for “TAATGGAAACCATTTATTTTCTGCAATATATTTTTT [CACACA_negctrl_site1653]” is 7.67 ± 0.35; for “CATATAAGAATCTTCTGTACTTATAAGAAAAGACAT [XGTACX_site8135]” it is 7.89 ± 0.48; for “TGAAAAATATAAGGTTGTACTTACATCGGGAATAAT [XGTACX_site4701]” it is 8.05 ± 0.55.
The figure for “ATGTTCTTTAAAACCACACACCCCCCAACCCCCCTC [CACACA_site2373]” is 10.6 ± 0.36.
